Screening data from PubChem BioAssay.
Hits are enriched below; roughly 18% of the tested compounds scored in any of these assays.
DT40 TDP1 no CPT = qHTS for Inhibitors of human tyrosyl-DNA phosphodiesterase 1 (TDP1): qHTS in cells in absence of CPT. DT40 Tdp1-/- hTDP1 cells, no CPT, ATP luminescence, 48 h. Potency, µM (series often up to 46.2 µM), for the others: at the top dose activity change, negative = growth inhibition, hits mostly inhibitors. 420,000 compounds, 15% hits. AID 686978, 2013; also: potency is read from the fitted curve at half-maximal effect; nearly all actives have a fitted effect of over 55% in size
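Camptothecin absent (DMSO only). Human TDP1-complemented DT40 knockout cells, 400 cells/well, 37 °C for minimum 48 hr; ATP measured via CellTiter-Glo, 30 min dark incubation, luminescence.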
Six1-Eya2 blk = Six1/Eya2 interaction inhibition; Q15475+O00167; AlphaScreen GST-Six1/His-Eya2 binding, biochemical; stronger effect = lower value; activity change, % (test concentration not listed); 360,000 compounds, 0.56% hits; AID 651725; in the data active = activity change below about -65%; inconclusive = mostly about -30% to -63%
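Homogeneous AlphaScreen proximity assay pairing GST-Six1 with His-tagged Eya2 (added as 5X mix: 250 nM and 500 nM) in 50 mM Tris pH 8.0, 300 mM NaCl, 1 mM TCEP. Glutathione donor and nickel acceptor beads; 1 h, 37 °C, dark.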
DT40 TDP1 CPT = growth inhibition of DT40 Tdp1-/-;hTDP1 cells with camptothecin (screen for TDP1 inhibitors); chicken DT40 Tdp1-/-;hTDP1 cells + 20 nM CPT, ATP luminescence, 48 h; Potency, µM (highest dose often 46.2 µM), for the others: top-dose activity change, negative = growth inhibition, actives largely listed as inhibitors; 420,000 compounds, 12% hits; also: potency is read from the fitted curve at half-maximal effect; nearly all actives have a fitted effect of over 55% in size
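Chicken DT40 Tdp1-/- cells complemented with human TDP1, 400 cells/well, exposed to compounds plus 20 nM camptothecin for at least 48 h at 37 C; viability read as ATP content by CellTiter-Glo luminescence.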
IL1B secr inh = blocks inflammasome-driven IL-1 beta release | THP-1 LPS/ATP IL-1B secretion, AlphaLISA, 16 h; stronger effect = lower value | activity change, % at 57.5 µM | 360,000 compounds, 4.7% hits | AID 743279; in the data active = activity change below about -50%; inconclusive = mostly about -30% to -49%
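Secreted IL-1B measured by AlphaLISA bead assay after 16 h compound exposure of THP-1 cells; compounds (final up to 57.5 uM) added 1 h before LPS (250 ng/mL) and ATP (1.25 mM) stimulation; lower signal means less secretion.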
CtBP-E1A blk = blocks the CtBP interaction with E1A; AlphaScreen GST-E1A/His-CtBP binding, 1536-well; stronger effect = lower value; activity change, % (test concentration not listed); AID 651724; 340,000 compounds, 0.49% hits; in the data active = activity change below about -65%; inconclusive = mostly about -30% to -63%
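In 5 uL wells, 23 nL compound meets equimolar GST-E1A and His-CtBP (5X stock 125 nM each) for 2 h, 37 °C. Beads (5X, 50 ug/mL) then 1 h, 37 °C, dark.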
TDP1 inh = TDP1 (human) enzyme inhibition; Q9NUW8; recombinant TDP1, AlphaScreen DNA substrate cleavage; Potency, µM (titrated, usually from 130 µM), for inactives: at the highest dose activity change, negative = inhibition, actives largely listed as inhibitors; 350,000 compounds, 0.28% hits; also: potency is read from the fitted curve at half-maximal effect; nearly all actives have a fitted effect of over 40% in size
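AlphaScreen read-out: signal falls as enzyme removes the 3' tyrosine-FITC from a 5'-biotinylated DNA oligo (15 nM, 5 min, RT). Enzyme was E. coli-made recombinant Tdp1 at 1 nM, exposed to compound for 15 min beforehand; beads 10 ug/ml, 10 min.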
Numbers without * were called inactive; ? = inconclusive; / = not tested or not shown; [ ] = dose if it differs, or a comment. Unless noted, calls follow the shape of the dose curve; as a rule, active = well fitted curve in the direction sought with a large enough effect; inconclusive = small, poorly fitted or top-dose-only effect, or another doubt; inactive = no such curve, though single readings can be large; an effect the other way counts as inactive or inconclusive. % is scaled to controls: 0 for no effect and ±100 for the full control effect.

SMILES	DT40 TDP1 no CPT	Six1-Eya2 blk	DT40 TDP1 CPT	IL1B secr inh	CtBP-E1A blk	TDP1 inh
COC(=O)c1cc(=O)n(CCc2ccccc2F)c(=Nc2ccc(F)c(Cl)c2)s1	8.2µM*	-1	15µM*	-101*	-11	8%
C[C@H](CO)N1C[C@H](C)[C@@H](CN(C)S(=O)(=O)c2ccc3ccccc3c2)OCc2cnnn2CCCC1=O	?	9	3%	12	-22	/
CCc1c(C)nc2ncnn2c1Nc1ccc(C)cc1	?	-1	?	4	0	4%
COc1ccc(C2NC(=O)NC(c3ccccc3)=C2c2nc3ccccc3s2)cc1 (stereo not given)	?	-13	14µM*	?	-16	7%
COc1ccccc1-c1nnc2sc(COc3ccc(Cl)cc3)nn12	16µM*	-11	?	-86*	-15	6%
Cc1cc(NC(=O)CCSc2ccccc2)no1	0%	6	-8%	60	5	0%
O=C(NCc1ccccc1)c1ccc2nc(N3CCOCC3)sc2c1	-22%	-1	-1%	37	1	/
CCCN1CCN(CC(=O)Nc2cc(OCC)ccc2OCC)CC1	?	-7	-15%	-11	/	/
Cc1cccc(N2CC(C(=O)OCc3ccc([N+](=O)[O-])cc3)CC2=O)c1 (stereo not given)	6%	-1	7%	40	-2	3%
CCOc1ncccc1C(=O)OCC(=O)Nc1ccc(S(=O)(=O)N2CCCC2)cc1	9%	-10	1%	4	-14	1%
CS(=O)(=O)c1ccc(-c2nc(-c3ccc(F)cc3)c(-c3ccncc3)[nH]2)cc1	27µM*	/	?	/	/	13%
CC1CCCN(Cc2nc3c(c(=O)n(C)c(=O)n3C)n2CCCc2ccccc2)C1 (stereo not given)	18µM*	1	21µM*	-2	-1	4%
CCCCn1c(N)c(N(CCOC)C(=O)CCS(=O)(=O)c2ccc(Cl)cc2)c(=O)[nH]c1=O	3%	10	-9%	6	-21	1%
Cc1csc(NC(=O)c2cc3c(C)nn(Cc4ccccc4Cl)c3s2)n1	16µM*	3	?	6	-25	2%
c1ccc(COc2ncnc3c2ncn3CCCNCC2CCCO2)cc1 (stereo not given)	-12%	1	-12%	-5	-6	/
CCCN(CCC)CCCNC(=O)c1cc2c(=O)n(C)c3ccccc3c2n1C	26µM*	-9	?	-65*	1	1%
CCOC(=O)c1cc(C#N)c(SC)nc1-c1ccccc1	?	33	?	-9	17	/
Cn1ncc(N2CCN(C(=O)c3ccc(Cl)cc3)CC2)c(Cl)c1=O	-10%	0	-6%	16	11	2%
COc1ccc(OC)c(NC(=O)NCc2ccc(F)cc2)c1	-13%	-9	13%	-1	-8	8%
Cc1ccc(-c2nc3c(c(=O)[nH]c(=O)n3CC(C)C)n2CC(C)C)cc1[N+](=O)[O-]	29µM*	-1	?	-9	1	6%
CCOc1cc(C(=O)NCC(c2ccc(N(C)C)cc2)N2CCOCC2)cc(OCC)c1OCC (stereo not given)	18µM*	/	21µM*	/	/	1%
CCC(C)[C@H](NC(=O)N1CC(=O)Nc2ccccc21)C(=O)Nc1ccccc1C (stereo not given in full)	?	4	16µM*	23	/	2%
CC(CN1CCN(C)CC1)OC(=O)c1ccc(F)cc1 (stereo not given)	-8%	10	1%	10	1	0%
Cc1nn(Cc2ccccc2Cl)c(C)c1NC(=O)c1nc2ncccn2n1	13µM*	10	13µM*	9	6	2%[56.1 µM]
O=[N+]([O-])c1ccc(/C=N/Nc2nc(N3CCCC3)nc(N3CCCC3)n2)o1	?	-10	23µM*	2	-2	2%
SMILES	DT40 TDP1 no CPT	Six1-Eya2 blk	DT40 TDP1 CPT	IL1B secr inh	CtBP-E1A blk	TDP1 inh
CC(On1nnc2ccccc21)C(=O)N1CCN(Cc2ccccc2)CC1 (stereo not given)	-25%	3	1%	-6	5	2%
COc1cc(-c2cccc([C@H]3[C@@H]4C=CC[C@@H](C)[C@@H]4C(=O)N3Cc3ccccc3)c2)cc(OC)c1OC	7.3µM*	-12	8.2µM*	?	-22	1%[56.1 µM]
O=C(COc1ccccc1C(=O)NCc1ccncc1)Nc1ccc(Br)cc1	-27%	-12	-17%	-24	-1	0%
CC(C)Cn1nnnc1S(=O)(=O)Cc1cccc(C#N)c1	/	/	/	/	/	4%
O=C(COC(=O)C1=COCCO1)Nc1cccc(S(=O)(=O)N2CCOCC2)c1	0%	-1	4%	0	1	7%
CC1CN(S(=O)(=O)c2cccc(C(=O)Nc3ccc4c(c3)CCC4)c2)CC(C)O1 (stereo not given)	1.2µM*	-8	1.2µM*	?	3	-1%
COc1ccc(C(=O)Nc2ccc3nc(N4CCN(C)CC4)cc(C)c3c2)c(OC)c1	?	1	?	-86*	0	/
